According to PubChem BioAssay (NCI):
This is part of a sample that, as a whole, favours compounds with a hit. Of some 79,000 tested, about 15% had one in any assay. Activity calls are given as the source filed them. Cut-off read from the data, not from the text of the source: active = growth inhibition above about 70%; inactive = the rest.

How the values were obtained:
[1] = NCI Yeast Anticancer Drug Screen. Data for the rad50 strain (AID 155);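 note: 0% = growth of vehicle-only cultures of the same strain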; conditions: S. cerevisiae rad50 strain growth inhibition, hits give high values
Method in brief: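 Genetically altered yeast (DNA repair pathway); compound treatment; growth inhibition vs vehicle ctrl.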

[2] = NCI Yeast Anticancer Drug Screen. Data for the mec2-1 strain (AID 157); conditions: S. cerevisiae mec2-1 strain, hits give high values
Method in brief: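 Strain: mec2-1 (DNA repair/cell cycle alteration). Compound exposure, then growth measured; inhibition expressed relative to vehicle.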

[3] = NCI Yeast Anticancer Drug Screen. Data for the sgs1 mgt1 strain (AID 161);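 note: 0% = growth of cultures given vehicle only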; conditions: S. cerevisiae sgs1 mgt1 strain, hits give high values
Method in brief: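 Inhibition of yeast growth, normalised to vehicle-treated controls, is reported for a strain bearing genetic alterations in DNA damage repair.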

[4] = NCI Yeast Anticancer Drug Screen. Data for the cln2 rad14 strain (AID 165);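 note: 0% = growth equal to vehicle treated cultures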; conditions: S. cerevisiae cln2 rad14 strain, hits give high values
Method in brief: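 Compounds are applied to the cln2 rad14 yeast strain, and growth is then compared with that of vehicle-treated cultures to give inhibition.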

[5] = NCI Yeast Anticancer Drug Screen. Data for the bub3 strain (AID 167); conditions: S. cerevisiae bub3 mutant strain, hits give high values
Method in brief: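 Yeast carrying a defined mutation is treated with each compound, and growth is compared with that of vehicle-exposed cells to give inhibition.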

[6] = NCI Yeast Anticancer Drug Screen. Data for the mlh1 rad18 strain (AID 175); conditions: S. cerevisiae mlh1 rad18 strain growth inhibition, hits give high values
Method in brief: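 Read-out is yeast growth inhibition, calculated against vehicle-only controls. The compound was applied to a strain engineered with DNA damage repair alterations.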

[7] = at 5.0 µM (retest, dose inferred, filed as 0.5)
[8] = at 50.0 µM (retest, dose inferred, filed as 5.0)

Measured: growth inhibition

CCCCCCCCCCC[n+]1ccc(C#N)cc1
active: [1]; at 50.0 µM 91.8% | [2]; [8] 84% | [3]; [8] 91% | [3]; at 50.0 µM 92.5% | [4]; at 50.0 µM 76.8% | [5]; [8] 75% | [5]; at 50.0 µM 77.6% | [6]; [8] 76% | [6]; at 50.0 µM 91.6%
inactive: [1]; [7] -6% | [1]; [8] 64% | [2]; [7] 10% | [2]; at 50.0 µM 57.7% | [3]; [7] 14% | [4]; [7] 16% | [4]; [8] 56% | [5]; [7] -5% | [6]; [7] 10%

CC(=O)OCc1cc2c(s1)C(=O)c1sccc1C2=O
inactive: [1]; [7] 21% | [1]; at 50.0 µM 49.6% | [2]; [7] 8% | [2]; [8] 67% | [3]; [7] 12% | [3]; [8] 15% | [4]; [7] 11% | [4]; [8] 21% | [5]; [7] 41% | [5]; [8] 60% | [6]; [7] 24%
active: [1]; [8] 83% | [2]; at 50.0 µM 81% | [3]; at 50.0 µM 88.8% | [4]; at 50.0 µM 86.2% | [5]; at 50.0 µM 88.7% | [6]; [8] 89% | [6]; at 50.0 µM 89%

COC(=O)C1C2CC3c4[nH]c5cc(OC)c(Br)cc5c4CCN3CC2CC(OC(=O)c2cc(OC)c(OC)c(OC)c2)C1OC (configuration not stated)
active: [1]; [8] 91% | [1]; at 50.0 µM 89.7% | [2]; [8] 74% | [2]; at 50.0 µM 87.5% | [3]; [8] 82% | [3]; at 50.0 µM 86.2% | [4]; [8] 86% | [4]; at 50.0 µM 84.3% | [5]; [8] 87% | [5]; at 50.0 µM 86.2% | [6]; [8] 97% | [6]; at 50.0 µM 86.6%
inactive: [1]; [7] -4% | [2]; [7] -4% | [3]; [7] -5% | [4]; [7] 8% | [5]; [7] -16% | [6]; [7] -30%

Clc1ccc(-c2nnc(-c3ccccn3)o2)c(Cl)c1
active: [1]; [8] 99% | [1]; at 50.0 µM 99.2% | [2]; [8] 80% | [3]; [8] 99% | [3]; at 50.0 µM 99.2% | [4]; [8] 83% | [4]; at 50.0 µM 92.7% | [5]; [8] 94% | [5]; at 50.0 µM 70.1% | [6]; [8] 96% | [6]; at 50.0 µM 99.4%
inactive: [1]; [7] 4% | [2]; [7] -1% | [2]; at 50.0 µM 28.1% | [3]; [7] 0% | [4]; [7] -2% | [5]; [7] 1% | [6]; [7] 1%

CCOC(=O)c1cc2c(nc1NCc1ccc(OC)c(OC)c1)/C(=C/c1ccccc1)CCCC2
inactive: [1]; [7] 38% | [2]; [7] 17% | [3]; [7] 47% | [4]; [7] 28% | [5]; [7] 49% | [6]; [7] 58%
active: [1]; [8] 94% | [1]; at 50.0 µM 90.2% | [2]; [8] 93% | [2]; at 50.0 µM 88.8% | [3]; [8] 94% | [3]; at 50.0 µM 91.8% | [4]; [8] 84% | [4]; at 50.0 µM 80.2% | [5]; [8] 94% | [5]; at 50.0 µM 92.5% | [6]; [8] 92% | [6]; at 50.0 µM 90.2%

C=C1C(=O)[C@@]23CC[C@H]4[C@@](C)(CCC[C@@]4(C)C(=O)OC)[C@@H]2CC[C@]1(O)C3
active: [1]; [7] 83% | [1]; [8] 99% | [1]; at 50.0 µM 92.2% | [2]; [7] 92% | [2]; [8] 99% | [2]; at 50.0 µM 94.4% | [3]; [7] 83% | [3]; [8] 99% | [3]; at 50.0 µM 94% | [4]; [8] 99% | [4]; at 50.0 µM 92.2% | [5]; [7] 94% | [5]; [8] 99% | [5]; at 50.0 µM 93.7% | [6]; [7] 92% | [6]; [8] 99% | [6]; at 50.0 µM 90.8%
inactive: [4]; [7] 54%

Cc1ncc(Br)c(C(=O)O)n1
inactive: [1]; [7] 0% | [1]; [8] -7% | [1]; at 50.0 µM 6.65% | [2]; [7] 1% | [2]; [8] 3% | [2]; at 50.0 µM 19.3% | [3]; [7] 5% | [3]; [8] -3% | [3]; at 50.0 µM 3.1% | [4]; [7] -5% | [4]; [8] 1% | [4]; at 50.0 µM 34.2% | [5]; [7] -4% | [5]; [8] -6% | [5]; at 50.0 µM 0.75% | [6]; [7] -1% | [6]; [8] -8% | [6]; at 50.0 µM 52.9%

O=C1c2ccccc2C(=O)c2c(Nc3cc4c5c(ccc6c7ccc8c9c(cc(Nc%10cccc%11c%10C(=O)c%10ccccc%10C%11=O)c(c3c56)c97)-c3ccccc3C8=O)C(=O)c3ccccc3-4)cccc21
inactive: [1]; [7] 1% | [1]; [8] 15% | [1]; at 50.0 µM 16.9% | [2]; [7] -5% | [2]; [8] -3% | [2]; at 50.0 µM 44% | [3]; [7] 2% | [3]; [8] -3% | [3]; at 50.0 µM -1.9% | [4]; [7] -6% | [4]; [8] 4% | [4]; at 50.0 µM 40.8% | [5]; [7] -11% | [5]; [8] 6% | [5]; at 50.0 µM 3.1% | [6]; [7] -13% | [6]; [8] -4% | [6]; at 50.0 µM -4.35%

O=c1c2ccccc2sc2c(CO)ccc(NCCN3CCCCC3)c12
inactive: [1]; [7] -5% | [1]; [8] 45% | [2]; [7] 6% | [2]; [8] -21% | [2]; at 50.0 µM 23.6% | [3]; [7] -9% | [3]; [8] 35% | [3]; at 50.0 µM 34.5% | [4]; [7] -21% | [4]; [8] 13% | [4]; at 50.0 µM 24.5% | [5]; [7] 12% | [5]; [8] 13% | [5]; at 50.0 µM 25.4% | [6]; [7] 2% | [6]; [8] 40% | [6]; at 50.0 µM 40.1%
active: [1]; at 50.0 µM 71.2%
